Screening results deposited in PubChem by National Center for Advancing Translational Sciences (NCATS).
The list is not random: actives were taken first. Their share in the collection is about 21%.
DT40 TDP1 CPT = DT40-hTDP1 cell growth loss with CPT | chicken DT40 Tdp1-/-;hTDP1 cells + 20 nM CPT, ATP luminescence, 48 h | Potency, µM (series often up to 46.2 µM), inactives show top-dose activity change, negative = growth inhibition, actives largely listed as inhibitors | 420,000 compounds, 12% hits; also: potency is read from the fitted curve at half-maximal effect; % is scaled to controls: 0 for no effect and ±100 for the full control effect; nearly all actives have a fitted effect of over 55% in size
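Cell growth measured by CellTiter-Glo luminescence after a minimum 48 h, 37 C compound exposure with 20 nM CPT in Tdp1-knockout DT40 cells stably expressing hTDP1, seeded 400/well; qHTS titration format.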
IL1B secr inh = blocks inflammasome-driven IL-1 beta release | THP-1 LPS/ATP IL-1B secretion, AlphaLISA, 16 h; hits give low values | activity change, % at 57.5 µM | 360,000 compounds, 4.7% hits; in the data active = activity change below about -50%; inconclusive = mostly about -30% to -49%; also: % is scaled to controls: 0 for no effect and ±100 for the full control effect
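THP-1 cells pretreated 1 hr with compounds (up to 57.5 uM final), then stimulated with LPS (250 ng/mL final) plus ATP (1.25 mM final); secreted IL-1B measured by AlphaLISA after 16 hr, decreased signal indicating inhibition.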
D3 ag = activates the human D3 dopamine receptor; P35462; D3R DiscoveRx beta-arrestin cells, luminescence, 90 min; max activation, %; 410,000 compounds, 0.58% hits; in the data active = max activation above about 30%; also: 0% is about no effect
Target sequence (P35462 whole entry, looked up): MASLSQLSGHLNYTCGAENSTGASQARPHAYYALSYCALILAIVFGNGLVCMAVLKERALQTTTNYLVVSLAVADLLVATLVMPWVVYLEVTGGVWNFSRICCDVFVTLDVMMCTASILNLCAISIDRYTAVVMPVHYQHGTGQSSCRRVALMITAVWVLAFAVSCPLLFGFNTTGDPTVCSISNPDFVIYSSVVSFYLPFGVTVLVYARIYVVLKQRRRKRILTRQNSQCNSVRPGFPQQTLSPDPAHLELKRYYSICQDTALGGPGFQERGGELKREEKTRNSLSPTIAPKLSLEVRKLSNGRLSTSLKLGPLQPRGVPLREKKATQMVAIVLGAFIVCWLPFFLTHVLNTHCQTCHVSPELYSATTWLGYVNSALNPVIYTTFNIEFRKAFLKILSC
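Agonist mode: compounds and dopamine controls were applied to plated cells for 90 min at 37 degrees C after an overnight attachment at 1500 cells/well. Luminescent read-out followed 30 - 60 minutes at room temperature with DiscoveRx detection reagent.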
DRD3 antagonist = blocks the human D3 dopamine receptor | max response, negative = inhibition, % | D3R cells, DiscoveRx beta-arrestin luminescence, antagonist mode; hits give low values | AID 652054 | 360,000 compounds, 2.5% hits | P35462; in the data active = max response below about -50%; inconclusive = no clear call, values can overlap the other calls; also: % is scaled to controls: 0 for no effect and ±100 for the full control effect
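Cells expressing the human receptor were seeded at 1500 cells/well, incubated overnight at 37 degrees C in 5% CO2, then exposed to library compounds with dopamine controls for 90 minutes at 37 degrees C before luminescent detection.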
ClpP mod = qHTS Assay for Activators of ClpP; ATP-dependent Clp protease proteolytic subunit (Bacillus subtilis (strain 168)), P80244; purified B. subtilis ClpP, FRET peptide cleavage, 20 min; Potency, µM (series often up to 57.5 µM), without a hit: at the top dose activity change, negative = active; 340,000 compounds, 1.9% hits; active = well fitted falling curve with a large enough effect; inconclusive = small, poorly fitted or top-dose-only effect; inactive = no such curve, though single readings can be large or run the other way; also: potency is read from the fitted curve at half-maximal effect; the source files actives as falling curves though it sought activators and does not explain the sign; nearly all actives have a fitted effect of over 65% in size
Target sequence (P80244 whole entry, looked up): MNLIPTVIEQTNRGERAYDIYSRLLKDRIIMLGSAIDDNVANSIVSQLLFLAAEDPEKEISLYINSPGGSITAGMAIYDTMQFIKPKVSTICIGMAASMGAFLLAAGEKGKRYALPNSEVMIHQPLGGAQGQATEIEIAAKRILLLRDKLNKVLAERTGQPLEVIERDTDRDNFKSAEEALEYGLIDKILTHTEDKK
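ClpP 10 microg/mL final, pH 8 Tris/KCl buffer with BSA, glycerol, Tween-20; compound pinned in; FRET-FV substrate; RT 20 min; Ex320/Em430; ΔFRET vs ADEP 5.8 microM, DMSO, no enzyme.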
TDP1 cell noCPT = qHTS for Inhibitors of human tyrosyl-DNA phosphodiesterase 1 (TDP1): qHTS in cells in absence of CPT | DT40 Tdp1-/- hTDP1 cells, no CPT, ATP luminescence, 48 h | Potency, µM (doses to about 46.2 µM), without a hit: at the top dose activity change, negative = growth inhibition, most hits filed as inhibitors | 420,000 compounds, 15% hits | AID 686978, 2013; also: potency is read from the fitted curve at half-maximal effect; % is scaled to controls: 0 for no effect and ±100 for the full control effect; nearly all actives have a fitted effect of over 55% in size
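Luminescent ATP content (CellTiter-Glo) served as the growth readout. Knockout chicken DT40 cells expressing human TDP1 were exposed to compounds without camptothecin for a minimum 48 hr at 37 °C.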
The depositor's hits bear a star. Unless noted, calls follow the shape of the dose curve; as a rule, active = well fitted inhibition curve with a large enough effect; inconclusive = small, poorly fitted or top-dose-only effect; inactive = flat fitted curve, though single readings scatter.

`COC(=O)c1ccc(OC)c(Cn2c(=O)n(-c3cccc(Cl)c3)c(=O)c3c4c(sc32)CN(C(C)=O)CC4)c1` gave DT40 TDP1 CPT 1.3%, D3 ag 4.0, ClpP mod 2.6% and TDP1 cell noCPT -11.5%.
`COc1ccc(-c2nc3cnc(OC)nc3n(-c3ccc(OC)cc3)c2=O)cc1` gave DT40 TDP1 CPT 1.3µM* and TDP1 cell noCPT 0.92µM*.
Screening CC(C)(C)C(=O)N1CCN(c2ccc([N+](=O)[O-])cc2Cl)CC1 returned DT40 TDP1 CPT inconclusive, IL1B secr inh -9.0, D3 ag 2.0, DRD3 antagonist 29.4, ClpP mod 0.3% and TDP1 cell noCPT inconclusive.
COc1cccc(C(=O)Nc2cc(-c3cn4cccnc4n3)ccc2C)c1OC was read as DT40 TDP1 CPT inconclusive, D3 ag 3.4, ClpP mod 4.6% and TDP1 cell noCPT 16.4µM*.
For COc1ccc(SN=C2C(C)=CC(=O)C=C2C)cc1 the results were DT40 TDP1 CPT inconclusive, IL1B secr inh inconclusive, D3 ag -17.1, DRD3 antagonist inconclusive and TDP1 cell noCPT 9.2µM*.
For CCCOc1cccc(-c2nn(-c3ccccc3)cc2/C=C(\C#N)C(=O)NCCCn2ccnc2)c1 the results were DT40 TDP1 CPT inconclusive, IL1B secr inh -58.2*, D3 ag -7.0, DRD3 antagonist -21.0, ClpP mod -1.4% and TDP1 cell noCPT inconclusive.
`COc1ccc(/C=C/C(=O)Nc2ccc(Cl)cc2Cl)cc1` gave DT40 TDP1 CPT 6.0%, D3 ag -2.6, ClpP mod -15.4% and TDP1 cell noCPT -18.5%.
Screening O=C(Nc1ccc(F)c(Cl)c1)c1cc(C2CCCN(S(=O)(=O)c3cccc4cccnc34)C2)on1 (stereo unspecified) returned DT40 TDP1 CPT inconclusive, IL1B secr inh 3.4, D3 ag 13.9, DRD3 antagonist 41.3, ClpP mod -2.0% and TDP1 cell noCPT 25.9µM*.
Screening C[C@@H]1CN([C@H](C)CO)C(=O)CCCn2cc(nn2)CO[C@H]1CN(C)S(=O)(=O)c1cccc(F)c1 returned DT40 TDP1 CPT 3.2%, IL1B secr inh -12.2, D3 ag 0.4, DRD3 antagonist -29.1, ClpP mod -1.3% and TDP1 cell noCPT -3.7%.
O=C1CC(N2CCN(S(=O)(=O)c3ccccc3F)CC2)C(=O)N1c1ccccc1F (stereo unspecified) was read as DT40 TDP1 CPT -1.5%, IL1B secr inh 28.6, D3 ag -8.9, DRD3 antagonist 6.3, ClpP mod 0.3% and TDP1 cell noCPT 22.8%.
Screening NC(c1ccccc1)c1cccnc1 (stereo unspecified) returned DT40 TDP1 CPT 17.7%, IL1B secr inh 11.2, D3 ag 11.8, DRD3 antagonist -13.1 and TDP1 cell noCPT -15.8%.
Screening COc1ccc(OC)c(S(=O)(=O)N/N=C\c2c[nH]c3ccccc23)c1 returned DT40 TDP1 CPT 18.4µM*, IL1B secr inh inactive, D3 ag 2.2, DRD3 antagonist -6.6, ClpP mod -2.2% and TDP1 cell noCPT 9.2µM*.
`CCOc1cc2[nH]c(=S)n(Cc3ccc(C(=O)NCCCOC)cc3)c(=O)c2cc1OCC` gave DT40 TDP1 CPT -23.3%, IL1B secr inh 21.3, D3 ag 3.0, DRD3 antagonist 16.2, ClpP mod 5.2% and TDP1 cell noCPT 0.4%.
CCOC(=O)C1CCCN(Cc2ccc3c(c2)OCO3)C1 (stereo unspecified) was read as DT40 TDP1 CPT -8.6%, IL1B secr inh -13.8, D3 ag -32.0, DRD3 antagonist -99.8*, ClpP mod -2.8% and TDP1 cell noCPT -6.5%.
`N#Cc1nc(-c2ccco2)oc1NCc1ccccc1Cl` gave DT40 TDP1 CPT -2.6%, IL1B secr inh -4.7, D3 ag -7.7, DRD3 antagonist 11.7, ClpP mod 1.7% and TDP1 cell noCPT inconclusive.
`O=C(Nc1ccccc1)Nc1ccc(F)c([N+](=O)[O-])c1` gave DT40 TDP1 CPT 16.4µM*, IL1B secr inh -90.4*, D3 ag -10.1, DRD3 antagonist -11.5, ClpP mod inconclusive and TDP1 cell noCPT 16.4µM*.
For O=[N+]([O-])c1ccc(O)c(C=Nc2ccc3c(c2)OCO3)c1 the results were DT40 TDP1 CPT -28.6%, IL1B secr inh -11.4, D3 ag -12.2, DRD3 antagonist -68.3* and TDP1 cell noCPT -8.6%.
`O=C(CN1CCC(C(=O)c2ccc3c(c2)OCCO3)CC1)Nc1ccccc1C(F)(F)F` gave DT40 TDP1 CPT inconclusive, IL1B secr inh -56.9*, D3 ag 6.9, DRD3 antagonist -3.8 and TDP1 cell noCPT inconclusive.
For CCOc1ccc(-n2c(-c3ccc(C)cc3)nc3c(cnn3-c3ccccc3)c2=O)cc1 the results were DT40 TDP1 CPT -26.4%, D3 ag -3.8, ClpP mod -1.3% and TDP1 cell noCPT inconclusive.
Screening COc1ccc(Cl)cc1NC(=O)Cn1cnc2c1c(=O)n(C)c(=O)n2C returned DT40 TDP1 CPT inconclusive, D3 ag -4.0, ClpP mod -1.1% and TDP1 cell noCPT inconclusive.
For Cc1ccccc1C(=O)O[C@H]1[C@H](Cc2ccccc2)NS(=O)(=O)[C@H]2CC3C=C[C@]12O3 the results were DT40 TDP1 CPT inconclusive, IL1B secr inh 2.4, D3 ag 7.2, DRD3 antagonist 20.0, ClpP mod -1.2% and TDP1 cell noCPT 20µM*.
Screening Nc1cc(=O)[nH]c(SCc2cccc(Cl)c2)n1 returned DT40 TDP1 CPT 23.1µM*, IL1B secr inh 84.3, D3 ag -3.3, DRD3 antagonist 16.9, ClpP mod 0.5% and TDP1 cell noCPT inconclusive.
Screening Cc1nc(C)c(C(=O)O)s1 returned DT40 TDP1 CPT -17.5%, IL1B secr inh 8.7, D3 ag 46.8*, DRD3 antagonist -21.4, ClpP mod -1.8% and TDP1 cell noCPT 7.4%.
`CCN1CCN(CCNC(=O)c2ccc(CS(=O)c3ccc(Cl)cc3)o2)CC1` (stereo unspecified) gave DT40 TDP1 CPT -4.9%, IL1B secr inh 44.4, D3 ag -6.2, DRD3 antagonist -2.5, ClpP mod 0.4% and TDP1 cell noCPT 9.7%.
O=S(=O)(c1ccc(Cl)cc1)N1CCN(CCc2ccccc2)CC1 was read as DT40 TDP1 CPT -23.7%, IL1B secr inh -5.3, D3 ag -8.5, DRD3 antagonist -4.6 and TDP1 cell noCPT -21.4%.
Screening Cc1ccc(-n2nnnc2-c2ccccc2)cc1 returned DT40 TDP1 CPT inconclusive, IL1B secr inh -11.8, D3 ag -4.7, DRD3 antagonist -1.0, ClpP mod 0.9% and TDP1 cell noCPT inconclusive.
Screening O=C1CC(c2ccccc2)CC(O)=C1C=NCCc1ccccc1 (stereo unspecified) returned DT40 TDP1 CPT -20.3%, IL1B secr inh -18.4, D3 ag 2.1, DRD3 antagonist 2.5, ClpP mod 0.1% and TDP1 cell noCPT -20.0%.
